The record followed here is PubChem BioAssay.

Molecules are shown by their SMILES.

The assay is described as follows: blood-stage malaria parasite viability loss – strain 3D7, DAPI fluorescence, 100 nL, primary screen (AID 1184).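 Note: parasites grown inside human red blood cells in medium with human serum.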 The note with it: P. falciparum 3D7 growth, 3 d, higher = more signal.
Take `COC(=O)CC=C[C@@H](C)[C@@H](C=NO[C@H](C)c1cn([C@H](CO)Cc2ccccc2)nn1)NS(=O)(=O)c1ccc(C)cc1`: the z-score stood at 0.346.

The compound `CC(C)CCN1CCc2nc(COc3ccccc3)c3c(c2C1)CO[C@@H](C)C3` gave a z-score of 0.329.

Regarding `COC(=O)CC=C[C@@H](C)[C@@H](C=NOC[C@H]1O[C@H](c2ccccc2)C=C[C@@H]1Oc1ccc(OC)cc1)OC`, the z-score is 0.201.

As for `C#CCCCON=C1[C@H]2CCn3c(=O)n(-c4ccccc4)c(=O)n3[C@H]2[C@H](O)[C@@H]2O[C@H]12`, the z-score was -1.19.

`C#CCCCON=C1C[C@@H](O)[C@@H](O)[C@@H]2[C@@H]3C(=O)N(C(C)(C)C)C(=O)[C@@H]3CC[C@H]12` had a z-score of -0.381.

Regarding `O=C(NN=C1C[C@@H](O)[C@@H](O)[C@@H]2[C@@H]3C(=O)N(C[C@@H]4CCCO4)C(=O)[C@@H]3CC[C@H]12)OCc1ccccc1`, the z-score amounted to 0.0837.

The compound `COC(=O)CC=C[C@@H](C)[C@@H](C=NOC[C@@H](O)[C@H]1O[C@@H]2OC(C)(C)O[C@@H]2[C@H]1O)NS(=O)(=O)c1ccc(C)cc1` came in with a z-score of 1.4.

In the case of `O=c1n(-c2ccccc2)c(=O)n2n1CC[C@@H]1C(=NOCc3ccccc3)[C@H]3O[C@H]3[C@@H](O)[C@@H]12`, the z-score is -0.557.

In turn, `CC(CCN1CCCCc2nc(C)c(C)cc21)=NOC[C@@H](O)COCc1ccco1` had a z-score of -0.246.

With `CCOC(=O)[C@H](Cc1ccccc1)NC(=O)CCC1CC(OC(=O)NCCc2ccc(F)cc2)CC2(CCCC(COC(=O)NCCOC)O2)O1` (some centres undefined), the z-score is -0.218.

As to `Cn1c(=O)n2n(c1=O)[C@H]1[C@H](O)[C@@H]3O[C@@H]3C(=NOCc3ccccc3)[C@H]1CC2`, the z-score stood at 0.769.

As for `CC(C)=CCCC(C)=CCON=C1C[C@@H](O)[C@@H](O)[C@@H]2[C@@H]3C(=O)N(Cc4ccccc4)C(=O)[C@@H]3CC[C@H]12`, the z-score was -0.869.

Take `Cc1ccc(S(=O)(=O)n2c3ccccc3c3nnc(C(=O)c4ccccc4)nc32)cc1`: the z-score is 0.892.

The compound `CCCNC(=O)OC[C@H]1O[C@H](CCON=C(C)CCN2CCc3nc(CC)c(CC)cc3C2)C=C[C@@H]1Oc1ccc(OC)cc1` had a z-score of -2.17.

On to `CC(C)=CCCC(C)=CCON=C1C[C@@H](O)[C@@H](O)[C@@H]2[C@@H]3C(=O)N(C[C@@H]4CCCO4)C(=O)[C@@H]3CC[C@H]12`, for which the z-score is -0.0721.

As for `CO[C@@H]1COC(=O)[C@H](CCSC)NC(=O)CC=C[C@@H](C)COC(=O)[C@H](C)NC(=O)CC=C[C@H]1C`, the z-score was -0.131.

On to `CO[C@H]1COC(=O)[C@@H](C)COC(=O)[C@H](C)NC(=O)CC=C[C@H]1C`, for which the z-score was -0.455.

In turn, `COc1ccc(COC(=O)NN=C2C[C@@H](O)[C@@H](O)[C@@H]3[C@@H]4C(=O)N(c5ccc(F)cc5F)C(=O)[C@@H]4CC[C@H]23)cc1` showed a z-score of -1.93.

`COc1ccc(O[C@H]2C=C[C@@H](c3ccccc3)O[C@@H]2CON=CC[C@@H]2C=C[C@H](OC(C)=O)[C@@H](COC(C)=O)O2)cc1`: the z-score was -0.483.

`CO[C@H]1COC(=O)[C@@H](C)COC(=O)[C@@H](OCc2ccccc2)C=C[C@@H]1C` had a z-score of -0.66.

`O=C1[C@H]2[C@H]3[C@H](O)[C@H](O)CC(=NO[C@@H]4O[C@H](CO)[C@@H](O)[C@H](O)[C@H]4O)[C@H]3CC[C@H]2C(=O)N1c1cccc(Oc2ccccc2)c1` registered a z-score of -0.418.

The compound `C=CC[C@@H]1C=C[C@H](ON=C2[C@H]3CCn4c(=O)n(-c5ccccc5)c(=O)n4[C@H]3[C@H](O)[C@@H]3O[C@H]23)[C@@H](CO)O1` registered a z-score of -0.605.

For `CO[C@H]1COC(=O)CC=C[C@H](C)COC(=O)[C@@H](C)NC(=O)CC=C[C@@H]1C`, the z-score is -1.19.

Take `C#CCCCON=C1C[C@@H](O)[C@@H](O)[C@@H]2[C@@H]3C(=O)N(C(C)(C)C)C(=O)[C@@H]3CC[C@@H]12`: the z-score was -0.315.

As for `Cc1ccc(S(=O)(=O)NC(CCc2ccccc2)CC(=O)C(C)(C)C)cc1` (centres undefined), the z-score is -0.268.

For `COc1ccc(O[C@H]2C=C[C@@H](c3ccccc3)O[C@@H]2CON=C(C)CCC(=O)OC[C@H]2O[C@H](c3ccccc3)C=C[C@@H]2Oc2ccc(OC)cc2)cc1`, the z-score is -1.61.

For `CCOC(=O)[C@H](CC(C)C)NC(=O)CCC1CC(OC(=O)NCc2ccc3c(c2)OCO3)CC2(CCCC(COC(=O)NCc3cccc(C(F)(F)F)c3)O2)O1` (some centres undefined), the z-score was -2.06.

With `O=C1OCCC=C1C(O)CCc1ccccc1` (centres undefined), the z-score was -0.542.

The compound `COC(=O)[C@@H]1CC[C@H](C)[C@@H](c2ccc(C)cc2)N1C(=O)c1ccc(C=NO[C@H](C)c2cn([C@H](CO)Cc3ccccc3)nn2)cc1` displayed a z-score of -1.76.
